The values that follow come from article PMC7862700, “An all-to-all approach to the identification of sequence-specific readers for epigenetic DNA modifications on cytosine”.

Holding throughout (experiment): DAPPL (digital affinity profiling via proximity ligation, sequencing); 10 mM Tris-HCl pH 7.5, 50 mM NaCl, 1 mM DTT, 4% glycerol, room temperature, 30 min; GST-TFs on glutathione beads, 16-mer random dsDNA library, 0.1% formaldehyde crosslink after washing; high values mean tight binding
The target in assay [1] is T1, FEV (Homo sapiens, UniProt Q99581 1-238).
T1 sequence: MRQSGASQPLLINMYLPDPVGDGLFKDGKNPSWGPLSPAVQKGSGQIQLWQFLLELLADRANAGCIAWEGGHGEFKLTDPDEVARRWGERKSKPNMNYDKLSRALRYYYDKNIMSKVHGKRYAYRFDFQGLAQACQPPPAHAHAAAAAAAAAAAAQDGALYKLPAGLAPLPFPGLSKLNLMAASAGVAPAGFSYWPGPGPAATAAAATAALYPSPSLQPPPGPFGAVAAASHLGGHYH
Conditions: protein: recombinant; tags: N-terminal GST; dsDNA, one strand shown. An outline of the steps: (§1)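 Each value of binding signal is a hexamer's read frequency for a factor divided by the same hexamer's frequency in the tag-only sample. Barcoded, bead-captured GST fusions of human transcription factors made in yeast were pooled with that sample and incubated with 200 nmole of a random double-stranded 16-mer DNA library in Tris/NaCl/DTT/glycerol buffer at room temperature for 30 min. Washing, 0.1% formaldehyde crosslinking, proximity ligation, PCR and Illumina NextSeq500 sequencing followed.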

Assay [2] deals with ETV5 (Homo sapiens, UniProt P41161 1-510). Conditions: protein: recombinant; tags: N-terminal GST; dsDNA, one strand shown. An outline of the steps:
as §1

The target in assay [3] is HSF1 (Homo sapiens, UniProt Q00613 1-529). Particulars: protein: recombinant; tags: N-terminal GST; chain copies: 3; dsDNA, one strand shown. The method, boiled down: as §1
For assay [4], the target named is T2, SPIC (Homo sapiens, UniProt Q8N5J4 1-248).
T2 sequence: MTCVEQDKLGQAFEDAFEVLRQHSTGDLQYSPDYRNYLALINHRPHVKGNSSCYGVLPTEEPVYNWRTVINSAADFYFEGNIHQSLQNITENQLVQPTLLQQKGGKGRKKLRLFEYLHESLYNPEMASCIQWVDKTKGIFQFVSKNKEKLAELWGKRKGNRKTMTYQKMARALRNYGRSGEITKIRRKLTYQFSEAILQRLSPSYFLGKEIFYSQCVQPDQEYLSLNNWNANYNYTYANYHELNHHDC
Particulars: protein: recombinant; tags: N-terminal GST; dsDNA, one strand shown. An outline of the steps: as §1

Assay [5] has as its target ELF4 (Homo sapiens, UniProt Q99607 1-663). Particulars: protein: recombinant; tags: N-terminal GST; dsDNA, one strand shown. The method, boiled down: as §1
For assay [6], the target named is T3, ELK4 (Homo sapiens, UniProt P28324-2 1-405).
T3 sequence: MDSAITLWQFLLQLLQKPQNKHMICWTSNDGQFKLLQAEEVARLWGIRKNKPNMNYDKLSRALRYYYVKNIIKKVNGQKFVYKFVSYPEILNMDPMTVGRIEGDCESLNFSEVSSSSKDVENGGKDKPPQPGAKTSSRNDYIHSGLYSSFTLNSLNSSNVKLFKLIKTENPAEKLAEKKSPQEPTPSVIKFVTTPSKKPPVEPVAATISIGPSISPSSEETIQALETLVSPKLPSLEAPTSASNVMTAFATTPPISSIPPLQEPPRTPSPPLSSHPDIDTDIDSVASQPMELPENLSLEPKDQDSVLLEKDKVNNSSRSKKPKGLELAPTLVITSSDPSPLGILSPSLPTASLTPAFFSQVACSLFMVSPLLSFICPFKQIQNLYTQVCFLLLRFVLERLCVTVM
Conditions: protein: recombinant; tags: N-terminal GST; dsDNA, one strand shown. The method, boiled down: as §1

Assay [7] addresses T4, ETV2 (Homo sapiens, UniProt O00321 1-342).
T4 sequence: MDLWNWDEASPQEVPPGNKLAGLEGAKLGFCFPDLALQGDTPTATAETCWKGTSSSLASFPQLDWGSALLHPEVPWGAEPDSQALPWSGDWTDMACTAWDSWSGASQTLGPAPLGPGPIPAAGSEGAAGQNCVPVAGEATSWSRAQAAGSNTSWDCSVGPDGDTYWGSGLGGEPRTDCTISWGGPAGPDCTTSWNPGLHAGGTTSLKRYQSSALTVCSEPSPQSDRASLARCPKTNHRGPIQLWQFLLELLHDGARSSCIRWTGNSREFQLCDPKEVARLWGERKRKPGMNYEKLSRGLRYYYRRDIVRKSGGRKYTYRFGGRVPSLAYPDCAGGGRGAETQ
Conditions: protein: recombinant; tags: N-terminal GST; dsDNA, one strand shown. The method, boiled down:
as §1

In assay [8] the target is T5, ELF3 (Homo sapiens, UniProt P78545 1-371).
T5 sequence: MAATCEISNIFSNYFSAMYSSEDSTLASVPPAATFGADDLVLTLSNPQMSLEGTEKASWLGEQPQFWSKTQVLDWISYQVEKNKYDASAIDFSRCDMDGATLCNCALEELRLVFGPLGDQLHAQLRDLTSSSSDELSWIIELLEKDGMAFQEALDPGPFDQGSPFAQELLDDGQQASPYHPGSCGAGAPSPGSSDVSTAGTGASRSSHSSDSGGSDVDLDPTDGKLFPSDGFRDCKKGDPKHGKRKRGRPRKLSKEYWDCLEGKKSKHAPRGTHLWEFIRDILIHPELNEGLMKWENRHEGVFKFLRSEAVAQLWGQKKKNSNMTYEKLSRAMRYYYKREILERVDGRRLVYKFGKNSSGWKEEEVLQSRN
Particulars: protein: recombinant; tags: N-terminal GST; dsDNA, one strand shown. An outline of the steps: as §1

The target in assay [9] is CRX (Homo sapiens, UniProt O43186 1-299). Conditions: protein: recombinant; tags: N-terminal GST; dsDNA, one strand shown. The method, boiled down:
as §1

The target of assay [10] is ETV1 (Homo sapiens, UniProt P50549 1-477). Conditions: protein: recombinant; tags: N-terminal GST; dsDNA, one strand shown. The method, boiled down: as §1
Assay [11] has as its target T6, ERF (Homo sapiens, UniProt P50548 1-548).
T6 sequence: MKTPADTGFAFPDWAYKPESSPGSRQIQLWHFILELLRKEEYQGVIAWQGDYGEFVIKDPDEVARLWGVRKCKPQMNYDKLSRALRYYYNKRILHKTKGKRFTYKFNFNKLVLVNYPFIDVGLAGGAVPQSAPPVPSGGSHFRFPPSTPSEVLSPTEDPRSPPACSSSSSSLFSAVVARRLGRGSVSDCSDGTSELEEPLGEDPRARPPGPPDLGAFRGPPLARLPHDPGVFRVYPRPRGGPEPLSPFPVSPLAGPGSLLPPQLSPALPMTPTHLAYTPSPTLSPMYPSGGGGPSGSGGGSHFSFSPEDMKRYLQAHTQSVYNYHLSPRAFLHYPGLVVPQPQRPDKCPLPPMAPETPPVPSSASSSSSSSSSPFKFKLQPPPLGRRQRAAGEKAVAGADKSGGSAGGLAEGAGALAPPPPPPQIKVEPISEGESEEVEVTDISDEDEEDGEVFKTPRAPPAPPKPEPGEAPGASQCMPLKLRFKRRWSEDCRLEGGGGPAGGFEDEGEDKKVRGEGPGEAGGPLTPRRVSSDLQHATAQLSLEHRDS
Conditions: protein: recombinant; tags: N-terminal GST; dsDNA, one strand shown. An outline of the steps:
as §1

Assay [12] deals with T7, ETV3L (Homo sapiens, UniProt Q6ZN32 1-361).
T7 sequence: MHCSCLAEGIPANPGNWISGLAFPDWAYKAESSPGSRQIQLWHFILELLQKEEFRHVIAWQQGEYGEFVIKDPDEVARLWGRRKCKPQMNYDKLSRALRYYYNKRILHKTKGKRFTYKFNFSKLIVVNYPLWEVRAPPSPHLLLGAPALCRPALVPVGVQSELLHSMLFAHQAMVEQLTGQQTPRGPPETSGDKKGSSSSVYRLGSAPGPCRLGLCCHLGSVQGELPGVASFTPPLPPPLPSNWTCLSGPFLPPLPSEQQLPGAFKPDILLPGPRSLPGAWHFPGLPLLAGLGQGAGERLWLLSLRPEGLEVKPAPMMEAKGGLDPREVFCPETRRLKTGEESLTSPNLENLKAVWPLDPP
Conditions: protein: recombinant; tags: N-terminal GST; dsDNA, one strand shown. The method, boiled down: as §1

For assay [13], the target named is T8, ETS2 (Homo sapiens, UniProt P15036 1-469).
T8 sequence: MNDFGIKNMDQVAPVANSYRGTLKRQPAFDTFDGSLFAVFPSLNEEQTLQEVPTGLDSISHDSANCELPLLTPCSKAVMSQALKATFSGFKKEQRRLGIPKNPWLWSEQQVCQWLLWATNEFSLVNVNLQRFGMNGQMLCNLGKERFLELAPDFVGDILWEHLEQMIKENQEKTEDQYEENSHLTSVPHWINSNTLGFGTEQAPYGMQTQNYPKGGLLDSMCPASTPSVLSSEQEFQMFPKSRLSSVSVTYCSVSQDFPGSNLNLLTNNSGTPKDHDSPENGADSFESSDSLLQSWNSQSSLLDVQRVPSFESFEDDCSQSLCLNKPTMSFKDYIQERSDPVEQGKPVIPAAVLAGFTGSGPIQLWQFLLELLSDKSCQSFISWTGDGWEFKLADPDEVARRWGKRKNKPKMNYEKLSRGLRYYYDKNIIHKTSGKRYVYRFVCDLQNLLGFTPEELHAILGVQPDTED
Particulars: protein: recombinant; tags: N-terminal GST; dsDNA, one strand shown. The method, boiled down:
as §1

Assay [14] addresses T9, SPDEF (Homo sapiens, UniProt O95238 1-335).
T9 sequence: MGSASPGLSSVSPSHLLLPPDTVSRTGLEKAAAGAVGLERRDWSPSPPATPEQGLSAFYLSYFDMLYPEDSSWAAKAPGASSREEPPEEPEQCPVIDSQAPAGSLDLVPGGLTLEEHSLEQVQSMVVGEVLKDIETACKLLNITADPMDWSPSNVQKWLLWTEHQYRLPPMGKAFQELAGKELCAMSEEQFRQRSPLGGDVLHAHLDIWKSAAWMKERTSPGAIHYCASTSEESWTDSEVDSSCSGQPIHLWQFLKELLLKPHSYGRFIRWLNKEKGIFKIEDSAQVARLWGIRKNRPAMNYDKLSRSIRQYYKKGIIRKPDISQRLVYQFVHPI
Particulars: protein: recombinant; tags: N-terminal GST; dsDNA, one strand shown. An outline of the steps: as §1

Assay [15] has as its target T10, ETV7 (Homo sapiens, UniProt Q9Y603 1-341).
T10 sequence: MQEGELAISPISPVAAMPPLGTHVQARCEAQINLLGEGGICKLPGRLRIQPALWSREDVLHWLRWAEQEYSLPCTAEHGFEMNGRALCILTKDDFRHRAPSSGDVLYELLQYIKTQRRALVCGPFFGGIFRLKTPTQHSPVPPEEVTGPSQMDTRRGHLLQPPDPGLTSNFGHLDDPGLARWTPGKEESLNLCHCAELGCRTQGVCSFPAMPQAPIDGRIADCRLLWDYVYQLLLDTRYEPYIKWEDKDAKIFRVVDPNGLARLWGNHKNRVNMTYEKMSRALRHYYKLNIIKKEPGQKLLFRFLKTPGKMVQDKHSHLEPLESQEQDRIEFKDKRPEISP
Conditions: protein: recombinant; tags: N-terminal GST; dsDNA, one strand shown. The method, boiled down: as §1

The target of assay [16] is T11, ELF5 (Homo sapiens, UniProt Q9UKW6-2 1-255).
T11 sequence: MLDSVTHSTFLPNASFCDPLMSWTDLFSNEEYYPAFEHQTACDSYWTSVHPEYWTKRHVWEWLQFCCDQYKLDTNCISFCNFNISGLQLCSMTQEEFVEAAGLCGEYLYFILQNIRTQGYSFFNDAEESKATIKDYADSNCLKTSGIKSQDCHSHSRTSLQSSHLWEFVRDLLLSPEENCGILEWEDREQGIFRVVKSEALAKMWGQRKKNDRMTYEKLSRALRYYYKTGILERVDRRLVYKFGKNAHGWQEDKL
Particulars: protein: recombinant; tags: N-terminal GST; dsDNA, one strand shown. The method, boiled down:
as §1

Assay [17] deals with T12, ETV3 (Homo sapiens, UniProt P41162-2 1-143).
T12 sequence: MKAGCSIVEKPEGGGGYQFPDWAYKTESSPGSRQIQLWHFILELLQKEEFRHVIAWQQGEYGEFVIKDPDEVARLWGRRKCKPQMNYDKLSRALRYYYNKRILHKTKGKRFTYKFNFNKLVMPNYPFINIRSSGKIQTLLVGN
Conditions: protein: recombinant; tags: N-terminal GST; dsDNA, one strand shown. An outline of the steps:
as §1

Assay [18] concerns the target ETV6 (Homo sapiens, UniProt P41212 1-452). Conditions: protein: recombinant; tags: N-terminal GST; dsDNA, one strand shown. The method, boiled down: as §1

ETV5, sequence (P41161 whole entry): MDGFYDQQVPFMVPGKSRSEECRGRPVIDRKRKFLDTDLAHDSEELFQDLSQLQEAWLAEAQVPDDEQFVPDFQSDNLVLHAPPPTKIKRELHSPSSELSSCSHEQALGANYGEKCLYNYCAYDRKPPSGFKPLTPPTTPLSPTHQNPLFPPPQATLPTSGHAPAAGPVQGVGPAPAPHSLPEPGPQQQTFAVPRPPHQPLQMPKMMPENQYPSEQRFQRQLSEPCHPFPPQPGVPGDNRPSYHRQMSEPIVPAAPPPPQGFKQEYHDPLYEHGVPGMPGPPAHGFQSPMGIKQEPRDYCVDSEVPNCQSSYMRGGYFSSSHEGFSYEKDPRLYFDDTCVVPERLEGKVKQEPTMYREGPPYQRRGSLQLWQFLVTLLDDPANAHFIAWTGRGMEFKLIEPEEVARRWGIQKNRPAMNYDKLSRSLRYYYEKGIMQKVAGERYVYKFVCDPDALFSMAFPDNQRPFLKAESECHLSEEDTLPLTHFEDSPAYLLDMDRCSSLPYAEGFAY
CRX, sequence (O43186 whole entry): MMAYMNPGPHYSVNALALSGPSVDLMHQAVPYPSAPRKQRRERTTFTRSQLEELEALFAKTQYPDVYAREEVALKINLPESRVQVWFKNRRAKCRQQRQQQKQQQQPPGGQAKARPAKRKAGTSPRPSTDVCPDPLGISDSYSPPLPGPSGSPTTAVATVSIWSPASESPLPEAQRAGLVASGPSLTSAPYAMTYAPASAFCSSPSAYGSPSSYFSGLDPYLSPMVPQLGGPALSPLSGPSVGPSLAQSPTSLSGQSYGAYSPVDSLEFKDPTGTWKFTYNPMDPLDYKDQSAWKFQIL
ETV1, sequence (P50549 whole entry): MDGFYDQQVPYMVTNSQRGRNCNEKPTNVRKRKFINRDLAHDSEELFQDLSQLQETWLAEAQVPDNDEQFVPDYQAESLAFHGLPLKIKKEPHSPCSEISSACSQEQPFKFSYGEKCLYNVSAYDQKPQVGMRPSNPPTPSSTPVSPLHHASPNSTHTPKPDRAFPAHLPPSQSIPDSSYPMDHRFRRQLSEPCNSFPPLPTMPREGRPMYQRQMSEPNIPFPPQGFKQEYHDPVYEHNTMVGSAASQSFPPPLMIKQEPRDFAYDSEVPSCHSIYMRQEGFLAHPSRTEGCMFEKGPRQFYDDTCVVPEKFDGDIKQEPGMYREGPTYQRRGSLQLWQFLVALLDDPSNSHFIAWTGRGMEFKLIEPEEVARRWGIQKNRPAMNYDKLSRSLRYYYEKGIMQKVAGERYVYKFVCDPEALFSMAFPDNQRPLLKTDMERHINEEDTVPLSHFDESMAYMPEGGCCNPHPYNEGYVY
HSF1, sequence (Q00613 whole entry): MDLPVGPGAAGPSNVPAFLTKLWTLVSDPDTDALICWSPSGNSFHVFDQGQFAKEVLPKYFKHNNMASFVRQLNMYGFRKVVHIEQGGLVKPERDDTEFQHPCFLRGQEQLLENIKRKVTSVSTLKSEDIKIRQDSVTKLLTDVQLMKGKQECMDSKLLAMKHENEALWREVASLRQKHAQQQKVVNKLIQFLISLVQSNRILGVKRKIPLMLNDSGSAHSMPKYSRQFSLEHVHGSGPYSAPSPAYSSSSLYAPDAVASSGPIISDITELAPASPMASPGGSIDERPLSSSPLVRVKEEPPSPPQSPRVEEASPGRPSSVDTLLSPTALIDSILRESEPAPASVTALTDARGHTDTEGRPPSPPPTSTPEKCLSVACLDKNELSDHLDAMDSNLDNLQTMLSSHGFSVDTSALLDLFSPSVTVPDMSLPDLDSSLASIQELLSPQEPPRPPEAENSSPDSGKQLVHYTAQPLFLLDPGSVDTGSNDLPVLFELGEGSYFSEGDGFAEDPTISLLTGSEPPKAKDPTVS
ETV6, sequence (P41212 whole entry): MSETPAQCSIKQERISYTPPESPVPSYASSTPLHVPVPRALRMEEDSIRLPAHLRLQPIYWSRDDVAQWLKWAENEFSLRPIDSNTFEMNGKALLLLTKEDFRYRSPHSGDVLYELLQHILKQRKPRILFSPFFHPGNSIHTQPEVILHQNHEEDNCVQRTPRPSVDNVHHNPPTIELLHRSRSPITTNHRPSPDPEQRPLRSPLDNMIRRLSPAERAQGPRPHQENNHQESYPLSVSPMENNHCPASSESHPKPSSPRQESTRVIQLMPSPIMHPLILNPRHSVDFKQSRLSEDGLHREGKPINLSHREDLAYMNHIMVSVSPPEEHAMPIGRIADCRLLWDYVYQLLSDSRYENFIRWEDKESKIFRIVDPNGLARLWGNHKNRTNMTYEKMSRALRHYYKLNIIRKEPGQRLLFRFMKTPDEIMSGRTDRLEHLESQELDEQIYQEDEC
ELF4, sequence (Q99607 whole entry): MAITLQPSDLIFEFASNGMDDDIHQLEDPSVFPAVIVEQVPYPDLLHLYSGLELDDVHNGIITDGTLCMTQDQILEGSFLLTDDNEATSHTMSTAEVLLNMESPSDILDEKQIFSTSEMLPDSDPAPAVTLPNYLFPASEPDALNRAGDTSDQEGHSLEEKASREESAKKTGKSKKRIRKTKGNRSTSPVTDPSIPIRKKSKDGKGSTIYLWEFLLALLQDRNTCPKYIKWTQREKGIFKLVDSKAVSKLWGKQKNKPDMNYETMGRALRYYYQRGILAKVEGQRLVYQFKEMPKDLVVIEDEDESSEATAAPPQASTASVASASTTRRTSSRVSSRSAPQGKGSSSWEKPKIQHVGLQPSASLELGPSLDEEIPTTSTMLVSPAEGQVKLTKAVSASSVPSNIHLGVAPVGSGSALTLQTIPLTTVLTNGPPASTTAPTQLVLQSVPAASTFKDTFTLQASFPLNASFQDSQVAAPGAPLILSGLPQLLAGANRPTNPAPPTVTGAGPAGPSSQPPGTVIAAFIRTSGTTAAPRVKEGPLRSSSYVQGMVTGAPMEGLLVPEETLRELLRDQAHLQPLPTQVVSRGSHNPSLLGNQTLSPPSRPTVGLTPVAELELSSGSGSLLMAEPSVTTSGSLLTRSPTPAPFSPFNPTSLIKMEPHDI

Consider ACGCTT, for which the binding signal was 1.4 fold enrichment (6-mer frequency, TF over GST control) in [1]; 1.41 fold enrichment (6-mer frequency, TF over GST control) in assay [2]; 1.22 fold enrichment (6-mer frequency, TF over GST control) in assay [3]; 1.32 fold enrichment (6-mer frequency, TF over GST control) in [4]; 1.43 fold enrichment (6-mer frequency, TF over GST control) in assay [5]; 1.23 fold enrichment (6-mer frequency, TF over GST control) in assay [6]. For the same sequence, the binding signal is 1.28 fold enrichment (6-mer frequency, TF over GST control) in assay [7]; 1.55 fold enrichment (6-mer frequency, TF over GST control) in assay [8]; 1.36 fold enrichment (6-mer frequency, TF over GST control) in [9]; 1.39 fold enrichment (6-mer frequency, TF over GST control) in assay [10]; 1.5 fold enrichment (6-mer frequency, TF over GST control) in [11]; 1.35 fold enrichment (6-mer frequency, TF over GST control) in assay [12]. In addition, the binding signal in assay [13] is 1.42 fold enrichment (6-mer frequency, TF over GST control); in [14], 1.39 fold enrichment (6-mer frequency, TF over GST control); in assay [15], 1.52 fold enrichment (6-mer frequency, TF over GST control); in assay [16], 1.22 fold enrichment (6-mer frequency, TF over GST control); in [17] it was 1.4 fold enrichment (6-mer frequency, TF over GST control); in assay [18], 1.45 fold enrichment (6-mer frequency, TF over GST control).
